PubChem BioAssay (NCATS)
Records with an inconclusive call do not appear. Calls of active or inactive are those of the source. Unless noted, calls follow the shape of the dose curve; as a rule, active = well fitted curve in the direction sought with a large enough effect; inconclusive = small, poorly fitted or top-dose-only effect, or another doubt; inactive = no such curve, though single readings can be large; an effect the other way counts as inactive or inconclusive.

Tests used:
[1] = target: Lysosomal acid glucosylceramidase (Homo sapiens) (UniProt P04062); test: Glucocerebrosidase-p2 (AID 348; in the data active = potency below about 10 µM; also: potency is read from the fitted curve at half-maximal effect); settings: purified GBA, blue fluorogenic substrate, 40 min
In short: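 Compounds titrated from 0.6 nM upwards against 0.2 nM enzyme in pH 5.9 citric acid/KH2PO4, taurocholate, tween-20; blue fluorogenic substrate 80 uM, 40 min room temperature, stopped and read Ex 365/Em 440 for AC50.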

[2] = AP1 Signaling Pathway (AID 357; active = well fitted curve in either direction with a large enough effect, not every such curve was filed as active;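 also: ME-180 reporter cells stimulated with EGF at its EC50 level; % is scaled to controls: 0 for no effect and ±100 for the full control effect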); settings: ME-180 AP-1-bla reporter, EGF-induced, beta-lactamase ratio, 5 h; at 7.69 µM (top of the series) unless noted
In short: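 In this screen, ME-180 cells in Opti-MEM with 0.5% dialyzed FBS received EC50 EGF and compound titrations for 5 h. AP-1 reporter beta-lactamase was detected via CCF4 ratio, giving AC50 for positive and negative modulators.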

[3] = target: Cytochrome P450 1A2 (Homo sapiens) (UniProt P05177); test: p450-cyp1a2 (AID 410; calls by dose curve; also: potency is read from the fitted curve at half-maximal effect); settings: recombinant CYP1A2, luciferin-ME demethylation, luminescence; series mostly up to 57 µM
In short: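 Human CYP1A2 (20nM) demethylated Luciferin-ME at its Km (100uM) in 100mM KPO4. After 10 min compound preincubation, NADPH regeneration ran the reaction 60 min at room temperature. Luciferin was read by luminescence, normalized to 57 uM furafylline.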

[4] = NFAT Signaling Pathway (AID 444; active = well fitted curve in either direction with a large enough effect, not every such curve was filed as active;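 also: carbachol stimulus at about its EC50 of 1 µM final; % is scaled to controls: 0 for no effect and ±100 for the full control effect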); settings: Jurkat NFAT-bla M1, carbachol, beta-lactamase ratio, 5 h; at 7.69 µM (top of the series) unless noted
In short: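 Read-out: CCF4 FRET ratio (460 nm/530 nm) after 1 h RT dye loading, used for %activity and AC50 from titration series. Cells: Jurkat NFAT-β-lactamase/M1 line, treated with compound plus 1 uM carbachol for 5 h, 37 °C.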

[5] = Stat Signaling Pathway (AID 446; active = well fitted curve in either direction with a large enough effect, not every such curve was filed as active;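 also: ME-180 cervical cancer cells given 40 pM IL-6 alongside compound; SIE-controlled beta-lactamase reporter measured as 460/530 nm FRET emission ratio; % is scaled to controls: 0 for no effect and ±100 for the full control effect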); settings: ME-180 SIE beta-lactamase reporter, IL-6 stimulated, 5 h; at 7.69 µM (top of the series) unless noted
In short: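 Screening format detects activators and inhibitors alike: ME-180 SIE-bla cells stimulated at 40 pM IL-6 for 5 hrs with compound, then dual-emission beta-lactamase read at 405 nm excitation.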

[6] = target: Glucocorticoid receptor (Homo sapiens) (UniProt P04150); test: GR-GFP Redistribution (AID 450;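 active = compounds whose dose series gives a full or clear partial fitted curve of increased nuclear translocation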; also: potency is read from the fitted curve at half-maximal effect); settings: U2OS GR-GFP nuclear translocation, laser cytometry, 2 h
[7] = target: Glucocorticoid receptor (Homo sapiens) (UniProt P04150); test: GR-EFC Redistribution (AID 451; calls by dose curve; also: potency is read from the fitted curve at half-maximal effect); settings: CHO-K1 GR-EFC translocation, beta-gal luminescence, 2 h
In short: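 Translocation of GR-ED fusion to nuclear EA restores b-gal, read by luminescence after 1 h room-temperature detection. Engineered CHO-K1 biosensor cells, 1,000/well, exposed 2 h at 37 C to titrations up to 46 uM final.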

[8] = target: Mitogen-activated protein kinase 10 (Mus musculus) (UniProt Q61831); test: JNK3 AlphaScreen Assay (AID 530; active = well fitted curve in either direction with a large enough effect, not every such curve was filed as active;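 also: kinase came from lysate of stimulated human HepG2 cells; signal reports phosphorylation of biotinylated GST-cJun 1-79 at Ser73 with 10 µM ATP; % is scaled to controls: 0 for no effect and ±100 for the full control effect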); settings: JNK3 lysate, c-Jun phosphorylation; series mostly up to 57.1 µM
In short: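 Room-temperature AlphaScreen kinase assay; pre-activated HepG2 lysate as JNK3 source, biotin-GST-cJun(1-79) substrate, 10 uM ATP, compound 15 min preincubation.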

[9] = target: 3',5'-cyclic-AMP phosphodiesterase 4B (Homo sapiens) (UniProt Q07343); test: qHTS Assay for Inhibitors of PDE-IV (AID 607; active = well fitted activation curve with a large enough effect in the main read-out, with a control signal flat, not every such curve was filed as active; also: % of control where 0% means no effect); settings: HEK293 ACTOne CNG channel cells, membrane potential fluorescence; series mostly up to 22.9 µM
In short: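 The readout is membrane depolarisation from a cAMP-sensing CNG channel, detected with a potential dye at ex 535/em 590. Cells were HEK293-derived (endogenous PDE-IV) at 1000 cells/well, titrated up to 22.9 uM final.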

[10] = target: Cytochrome P450 3A4 (Homo sapiens) (UniProt P08684); test: qHTS Assay for Activators of Cytochrome P450 3A4 (AID 885); settings: recombinant CYP3A4, Luciferin-PPXE luminescence, 60 min; series mostly up to 57.1 µM; also: nearly all actives have a fitted effect of over 65% in size
In short: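 Steps: enzyme/substrate mix dispensed; compound added, 10 min RT; NADPH regeneration solution added, 60 min RT; luciferin detection buffer stops reaction; 20 min later luminescence measured.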

[11] = qHTS Assay for Lipid Storage Modulators (AID 1519; calls by dose curve); settings: Drosophila S3 cells, BODIPY lipid droplet/cell ratio, laser cytometry, cells loaded with oleic acid; for activity change, negative = inhibition: at 57.5 µM (top of the series)
In short: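 Cells seeded at 5,000 per well were treated with compounds over a concentration series and loaded with oleic acid (400 uM, as added). Lipid droplet fluorescence (488 nm excitation, 500-530 nm channel) was read by laser-scanning cytometry and normalized to 20 uM Triacsin C.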

[12] = target: Dual specificity protein kinase CLK4 (Homo sapiens) (UniProt Q9HAZ1); test: qHTS Assay for Inhibitors of CDC-like Kinase 4 (Kinase-Glo Assay) (AID 1770); settings: recombinant Clk4, Kinase-Glo ATP depletion luminescence; series mostly up to 66.7 µM; also: nearly all actives have a fitted effect of over 65% in size; also: potency is read from the fitted curve at half-maximal effect
In short: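 Recombinant human Clk4 (25 nM) phosphorylated RS repeat peptide (100 uM) with 1 uM ATP in Tris pH 7.5/MgCl2/EGTA/DTT/Triton buffer for 4.5 h at room temperature. Residual ATP was quantified by Kinase-Glo luciferase luminescence.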

[13] = target: Dual specificity protein kinase CLK4 (Homo sapiens) (UniProt Q9HAZ1); test: qHTS Assay for Inhibitors of CDC-like Kinase 4 (ADP-Glo Assay) (AID 1771); settings: recombinant CLK4, ADP-Glo luminescence; series mostly up to 80 µM; also: nearly all actives have a fitted effect of over 70% in size; also: potency is read from the fitted curve at half-maximal effect
In short: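 Clk4 (25 nM) was incubated 1 hr at room temperature with 100 uM RS repeat peptide and 1 uM ATP in buffer with 2 mM MgCl2, 0.5 mM EGTA, 2.5 mM DTT. ADP formed was quantified by ADP-Glo luminescence.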

[14] = target: Dual specificity protein kinase CLK4 (Homo sapiens) (UniProt Q9HAZ1); test: qHTS Assay for Inhibitors of CDC-like Kinase 4 (ADP-FP Assay) (AID 1795); settings: Transcreener ADP fluorescence polarization; series mostly up to 50 µM; also: nearly all actives have a fitted effect of over 60% in size; also: potency is read from the fitted curve at half-maximal effect
In short: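 Recombinant human Clk4 (6.25 nM) phosphorylated RS repeat peptide (100 uM) with 1 uM ATP in Tris pH 7.5/MgCl2/EGTA/DTT/Triton buffer for one hour. ADP was quantified by Transcreener competitive fluorescence polarization against an ADP calibration curve.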

[15] = Primary qHTS for small molecule stabilizers of the endoplasmic reticulum resident proteome: Secreted ER Calcium Modulated Protein (SERCaMP) assay (AID 1508630); settings: SH-SY5Y GLuc-SERCaMP (Gaussia luciferase released on ER calcium loss) secretion, thapsigargin, luminescence; series mostly up to 38.4 µM; also: % is scaled to controls: 0 for no effect and ±100 for the full control effect
In short: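 GLuc-SERCaMP-expressing SH-SY5Y cells, pretreated 16 h with compound, are challenged with thapsigargin to empty ER calcium stores; after 4 h, coelenterazine is added directly to the medium and luminescence is imaged.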

[16] = target: Ubiquitin carboxyl-terminal hydrolase 1 (Homo sapiens) (UniProt O94782); test: Inhibitors of USP1/UAF1: Pilot qHTS (AID 504865); settings: purified USP1/UAF1, Ub-rhodamine cleavage fluorescence; series mostly up to 54.9 µM;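 also: rhodamine fluorescence freed from ubiquitin-rhodamine substrate followed over time; top concentration of the series differs between compounds; % is scaled to controls: 0 for no effect and ±100 for the full control effect; nearly all actives have a fitted effect of over 35% in size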
In short: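 USP1/UAF1 complex (1nM) preincubated with compound 15 min at room temperature, then Ub-Rho substrate (150nM final) added. Fluorescence read kinetically at 480/540 nm, 6 reads every 60 seconds. Buffer: 50mM HEPES pH 7.8, 0.5mM EDTA, 0.1 mg/ml BSA, 1mM TCEP, 0.01% Tween-20.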

[17] = target: Cytochrome P450 3A4 (Homo sapiens) (UniProt P08684); test: qHTS Assay for Inhibitors and Substrates of Cytochrome P450 3A4 (AID 884); settings: recombinant CYP3A4, Luciferin-PPXE luminescence; series mostly up to 57.1 µM; also: potency is read from the fitted curve at half-maximal effect; nearly all actives have a fitted effect of over 50% in size
In short: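 20 nM human CYP3A4 with 25 uM Luciferin-PPXE (at KM) in 200 mM KPO4, preincubated 10 min with compound; NADPH regeneration started a 60 min RT reaction. Luciferin detected by luminescence, normalized to 57 uM ketoconazole as full inhibition.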

[18] = target: Cytochrome P450 2C9 (Homo sapiens) (UniProt P11712); test: qHTS Assay for Inhibitors and Substrates of Cytochrome P450 2C9 (AID 883); settings: recombinant CYP2C9, luciferin-H luminescence, 60 min; series mostly up to 57.1 µM; also: % is scaled to controls: 0 for no effect and ±100 for the full control effect; nearly all actives have a fitted effect of over 60% in size
In short: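 Inhibition of CYP2C9 is scored as loss of luminescence, with 57uM sulphaphenazole defining 100% inhibition. Substrate Luciferin-H is used at 100uM, equal to its KM; enzyme at 10nM in 25mM KPO4, 60 min at 37C with NADPH regeneration.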

[19] = measured here: cell count channel max response
[20] = measured here: lipid channel max response

Sequence of Cytochrome P450 3A4 (Homo sapiens) (P08684 whole entry, looked up): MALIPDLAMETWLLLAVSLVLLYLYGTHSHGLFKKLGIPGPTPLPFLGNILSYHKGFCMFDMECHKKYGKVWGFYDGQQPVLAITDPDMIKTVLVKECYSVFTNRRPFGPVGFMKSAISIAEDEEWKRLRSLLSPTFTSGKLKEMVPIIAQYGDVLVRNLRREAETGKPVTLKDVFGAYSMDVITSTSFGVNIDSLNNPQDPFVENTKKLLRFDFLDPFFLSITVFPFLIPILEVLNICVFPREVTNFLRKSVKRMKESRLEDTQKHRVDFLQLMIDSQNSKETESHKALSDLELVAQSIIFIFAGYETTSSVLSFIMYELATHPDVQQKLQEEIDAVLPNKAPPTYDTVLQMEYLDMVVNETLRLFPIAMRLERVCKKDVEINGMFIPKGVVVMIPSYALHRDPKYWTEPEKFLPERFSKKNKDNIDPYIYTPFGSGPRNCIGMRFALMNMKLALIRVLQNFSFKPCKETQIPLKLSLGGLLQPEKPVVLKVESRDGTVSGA
Sequence of Cytochrome P450 1A2 (Homo sapiens) (P05177 whole entry, looked up): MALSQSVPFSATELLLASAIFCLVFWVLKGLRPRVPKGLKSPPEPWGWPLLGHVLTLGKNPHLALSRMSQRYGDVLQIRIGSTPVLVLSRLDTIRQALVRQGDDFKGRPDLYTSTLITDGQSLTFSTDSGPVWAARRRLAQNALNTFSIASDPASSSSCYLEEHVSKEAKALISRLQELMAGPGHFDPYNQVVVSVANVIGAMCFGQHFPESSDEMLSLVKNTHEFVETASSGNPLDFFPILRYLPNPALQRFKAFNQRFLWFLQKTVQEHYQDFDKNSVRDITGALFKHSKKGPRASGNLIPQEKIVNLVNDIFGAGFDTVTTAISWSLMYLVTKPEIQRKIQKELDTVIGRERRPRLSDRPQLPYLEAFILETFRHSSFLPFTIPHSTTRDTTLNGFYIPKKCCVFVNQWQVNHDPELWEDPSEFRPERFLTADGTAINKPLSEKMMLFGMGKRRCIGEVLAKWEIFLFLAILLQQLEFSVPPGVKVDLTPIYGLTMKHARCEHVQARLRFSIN
Sequence of Glucocorticoid receptor (Homo sapiens) (P04150 whole entry, looked up, the tested form may be a part): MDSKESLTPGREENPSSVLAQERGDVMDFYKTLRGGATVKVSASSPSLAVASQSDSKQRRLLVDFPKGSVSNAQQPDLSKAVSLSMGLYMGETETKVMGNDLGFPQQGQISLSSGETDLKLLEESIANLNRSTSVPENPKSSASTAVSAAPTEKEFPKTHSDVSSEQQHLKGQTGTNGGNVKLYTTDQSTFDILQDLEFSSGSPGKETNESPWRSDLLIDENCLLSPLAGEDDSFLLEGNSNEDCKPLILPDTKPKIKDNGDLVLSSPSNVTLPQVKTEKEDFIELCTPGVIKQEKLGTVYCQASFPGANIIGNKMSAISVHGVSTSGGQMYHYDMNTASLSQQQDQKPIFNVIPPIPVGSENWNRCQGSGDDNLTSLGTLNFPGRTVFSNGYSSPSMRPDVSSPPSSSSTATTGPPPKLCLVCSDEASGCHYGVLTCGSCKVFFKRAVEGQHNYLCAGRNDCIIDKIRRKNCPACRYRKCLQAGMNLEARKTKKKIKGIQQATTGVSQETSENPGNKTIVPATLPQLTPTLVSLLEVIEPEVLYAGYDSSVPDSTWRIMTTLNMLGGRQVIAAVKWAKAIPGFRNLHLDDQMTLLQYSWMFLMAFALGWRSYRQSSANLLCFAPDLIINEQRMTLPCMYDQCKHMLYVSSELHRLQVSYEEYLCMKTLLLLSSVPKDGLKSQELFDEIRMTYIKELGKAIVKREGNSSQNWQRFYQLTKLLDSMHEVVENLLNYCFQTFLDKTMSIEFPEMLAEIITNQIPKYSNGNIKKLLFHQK
Sequence of Dual specificity protein kinase CLK4 (Homo sapiens) (Q9HAZ1 whole entry, looked up): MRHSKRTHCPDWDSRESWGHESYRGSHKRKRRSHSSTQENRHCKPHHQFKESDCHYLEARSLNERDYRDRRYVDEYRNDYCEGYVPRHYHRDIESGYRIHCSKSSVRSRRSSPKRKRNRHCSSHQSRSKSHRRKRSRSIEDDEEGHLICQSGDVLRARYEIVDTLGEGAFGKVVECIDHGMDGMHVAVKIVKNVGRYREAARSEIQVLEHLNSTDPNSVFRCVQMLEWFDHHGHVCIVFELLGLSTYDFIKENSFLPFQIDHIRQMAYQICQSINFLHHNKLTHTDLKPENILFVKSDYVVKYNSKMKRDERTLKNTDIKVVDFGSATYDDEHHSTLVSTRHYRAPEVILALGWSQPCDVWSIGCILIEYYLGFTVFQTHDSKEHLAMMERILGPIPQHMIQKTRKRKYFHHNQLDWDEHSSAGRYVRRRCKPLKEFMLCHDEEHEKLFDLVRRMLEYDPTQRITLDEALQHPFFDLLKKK
Sequence of Lysosomal acid glucosylceramidase (Homo sapiens) (P04062 whole entry, looked up): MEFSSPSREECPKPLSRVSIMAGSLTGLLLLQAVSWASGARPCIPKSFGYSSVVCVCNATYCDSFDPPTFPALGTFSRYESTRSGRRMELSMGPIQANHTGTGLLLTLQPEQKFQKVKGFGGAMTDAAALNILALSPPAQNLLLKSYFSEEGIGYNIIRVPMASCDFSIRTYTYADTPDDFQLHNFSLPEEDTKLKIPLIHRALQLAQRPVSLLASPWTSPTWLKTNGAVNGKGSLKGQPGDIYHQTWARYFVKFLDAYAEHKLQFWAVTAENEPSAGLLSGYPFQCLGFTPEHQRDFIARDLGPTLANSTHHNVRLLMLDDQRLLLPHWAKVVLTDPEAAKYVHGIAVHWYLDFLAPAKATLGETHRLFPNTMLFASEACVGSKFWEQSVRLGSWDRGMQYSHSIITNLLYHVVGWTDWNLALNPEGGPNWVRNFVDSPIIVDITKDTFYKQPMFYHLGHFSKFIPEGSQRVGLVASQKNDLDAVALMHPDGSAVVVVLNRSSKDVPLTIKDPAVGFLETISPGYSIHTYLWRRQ
Sequence of Ubiquitin carboxyl-terminal hydrolase 1 (Homo sapiens) (O94782 whole entry, looked up): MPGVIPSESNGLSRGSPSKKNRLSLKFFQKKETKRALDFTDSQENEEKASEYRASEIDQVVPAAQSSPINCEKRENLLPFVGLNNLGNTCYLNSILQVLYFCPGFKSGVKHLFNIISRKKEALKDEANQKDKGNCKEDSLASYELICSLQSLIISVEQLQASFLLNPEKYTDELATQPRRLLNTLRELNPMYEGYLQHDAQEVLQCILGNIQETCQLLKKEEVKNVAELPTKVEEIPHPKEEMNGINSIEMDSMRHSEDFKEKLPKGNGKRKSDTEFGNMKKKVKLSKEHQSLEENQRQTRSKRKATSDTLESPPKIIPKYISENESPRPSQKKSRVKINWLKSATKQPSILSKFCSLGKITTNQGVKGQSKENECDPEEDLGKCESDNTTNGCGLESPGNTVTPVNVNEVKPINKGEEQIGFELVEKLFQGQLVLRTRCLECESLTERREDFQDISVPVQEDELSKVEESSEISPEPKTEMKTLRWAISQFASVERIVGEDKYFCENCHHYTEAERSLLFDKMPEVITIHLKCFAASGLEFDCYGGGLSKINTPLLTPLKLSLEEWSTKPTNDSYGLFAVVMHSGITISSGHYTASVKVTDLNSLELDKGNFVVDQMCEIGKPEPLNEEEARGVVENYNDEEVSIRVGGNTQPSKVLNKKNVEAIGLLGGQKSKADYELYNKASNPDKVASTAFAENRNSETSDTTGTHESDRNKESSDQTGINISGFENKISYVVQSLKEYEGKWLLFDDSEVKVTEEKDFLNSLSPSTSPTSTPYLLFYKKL
Sequence of 3',5'-cyclic-AMP phosphodiesterase 4B (Homo sapiens) (Q07343 whole entry, looked up): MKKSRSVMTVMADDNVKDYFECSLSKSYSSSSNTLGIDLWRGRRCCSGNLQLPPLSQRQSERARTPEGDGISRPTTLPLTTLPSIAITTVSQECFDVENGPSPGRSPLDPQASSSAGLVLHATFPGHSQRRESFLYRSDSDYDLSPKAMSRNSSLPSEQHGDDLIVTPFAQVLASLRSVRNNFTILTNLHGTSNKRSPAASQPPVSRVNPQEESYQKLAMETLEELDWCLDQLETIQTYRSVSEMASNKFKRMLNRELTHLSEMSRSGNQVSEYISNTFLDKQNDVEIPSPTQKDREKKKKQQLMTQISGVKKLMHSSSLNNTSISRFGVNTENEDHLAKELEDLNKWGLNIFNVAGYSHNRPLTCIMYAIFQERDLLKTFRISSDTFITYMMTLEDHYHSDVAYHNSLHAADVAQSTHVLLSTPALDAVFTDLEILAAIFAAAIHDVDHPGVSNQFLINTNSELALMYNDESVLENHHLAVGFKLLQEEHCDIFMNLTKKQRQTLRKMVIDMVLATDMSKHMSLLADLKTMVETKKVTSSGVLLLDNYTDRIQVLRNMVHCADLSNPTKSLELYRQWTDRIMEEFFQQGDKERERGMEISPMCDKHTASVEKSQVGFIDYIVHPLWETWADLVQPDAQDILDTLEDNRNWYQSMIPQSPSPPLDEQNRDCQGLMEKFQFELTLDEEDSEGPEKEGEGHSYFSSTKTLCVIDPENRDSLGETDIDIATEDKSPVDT
Sequence of Cytochrome P450 2C9 (Homo sapiens) (P11712 whole entry, looked up): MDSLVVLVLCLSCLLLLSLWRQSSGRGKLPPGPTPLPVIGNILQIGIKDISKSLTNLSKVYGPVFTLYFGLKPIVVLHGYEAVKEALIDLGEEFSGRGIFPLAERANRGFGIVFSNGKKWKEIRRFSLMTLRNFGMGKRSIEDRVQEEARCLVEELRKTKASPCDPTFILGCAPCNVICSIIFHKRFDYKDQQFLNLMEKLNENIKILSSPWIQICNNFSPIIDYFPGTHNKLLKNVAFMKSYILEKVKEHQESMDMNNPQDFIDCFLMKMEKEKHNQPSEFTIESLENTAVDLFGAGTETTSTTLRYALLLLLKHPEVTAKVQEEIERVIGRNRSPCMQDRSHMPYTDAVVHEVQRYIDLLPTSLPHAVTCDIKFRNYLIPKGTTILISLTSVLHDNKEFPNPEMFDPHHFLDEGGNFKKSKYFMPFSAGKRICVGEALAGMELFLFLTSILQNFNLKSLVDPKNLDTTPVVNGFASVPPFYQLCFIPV

SMILES	Potency [1]	activity change, negative = inhibition [2]	Potency [3]	activity change, negative = inhibition [4]	activity, negative = inhibition [5]	Potency [6]	Potency [7]	outcome [8]	Potency [9]	Potency [10]	activity change, negative = inhibition [11]	max response [11, 19] [%]	max response [11, 20] [%]	Potency [12]	Potency [13]	Potency [14]	Potency [15]	Potency [16]	Potency [17]	Potency [18]
CS(=O)(=O)Nc1cccc(-c2ccc3ncnc(N4CCNCC4)c3c2)c1	> 11.4 µM (inactive)	-1.37% (inactive)	12.6 µM (active)	23.1% (inactive)	-16.8% (inactive)	> 46 µM (inactive)	> 46 µM (inactive)	inactive	inactive	inactive	5.65% (inactive)	18.2	22.6	6.31 µM (active)	15.8 µM (active)	5.01 µM (active)	inactive	–	–	–
CC(=O)NCCNc1cc(-c2ccccc2C(F)(F)F)ncn1	> 11.4 µM (inactive)	9.07% (inactive)	25.1 µM (active)	15.3% (inactive)	6.62% (inactive)	> 46 µM (inactive)	> 46 µM (inactive)	–	inactive	–	0.0704% (inactive)	5.19	3.95	inactive	inactive	inactive	inactive	inactive	–	–
COc1ccc(-n2c(=O)c(-c3cccs3)nc3cnc(OC)nc32)cc1	> 11.4 µM (inactive)	-22.9% (inactive)	5.01 µM (active)	-2.37% (inactive)	-2.82% (inactive)	–	> 46 µM (inactive)	inactive	–	inactive	3.59% (inactive)	12.4	13.8	inactive	inactive	inactive	inactive	inactive	7.94 µM (active)	–
O=c1cnc2cnc(N3CCOCC3)nc2n1CCc1ccccc1	> 11.4 µM (inactive)	-4.12% (inactive)	3.16 µM (active)	-13.2% (inactive)	-10.2% (inactive)	> 9.22 µM (inactive)	–	–	–	inactive	3.67% (inactive)	1.44	3.8	7.08 µM (active)	7.94 µM (active)	8.91 µM (active)	inactive	inactive	–	–
COCCn1c(=O)c(C)nc2cnc(N3CCN(C)CC3)nc21	> 11.4 µM (inactive)	-5.64% (inactive)	15.8 µM (active)	4.52% (inactive)	-3.76% (inactive)	> 9.22 µM (inactive)	> 46 µM (inactive)	inactive	inactive	–	2.08% (inactive)	3.08	2.85	inactive	inactive	inactive	inactive	–	–	inactive
COc1ccc(-n2c(=O)c(-c3cccs3)nc3cnc(N4CCOCC4)nc32)cc1	> 11.4 µM (inactive)	0.656% (inactive)	12.6 µM (active)	-15.7% (inactive)	–	> 9.22 µM (inactive)	> 46 µM (inactive)	inactive	inactive	inactive	5.16% (inactive)	28.1	27.2	inactive	inactive	inactive	inactive	–	–	–
